This passage reports INHIBITION results from ChEMBL document CHEMBL4513216, “Probing the Open Global Health Chemical Diversity Library for Multistage-Active Starting Points for Next-Generation Antimalarials” (ACS Infect Dis, 2020).

About 2,100 (3.2%) of roughly 65,000 compounds showed an effect of 50% or more. The median lay at about -52%. The entries come from a sample that favours strong results as a whole.

The test system of the experiment is Plasmodium falciparum. As to the kind of experiment: Screen against P. falciparum Asexual Blood Stage (ABS), at 5uM. The experiment is classed as functional, Dd2. The following applies: tested at 5 uM.
Turning to `CC(C)=CCCC1(C)C=Cc2c(cc(C)n(CCC(=O)O)c2=O)O1` (stereo not given), the INHIBITION is reported as -18.9%.

As for `Cc1ccc(CN2C[C@@H]3CCCO[C@@H]3[C@H](N(C)Cc3ccco3)C2)o1`, the INHIBITION is reported as 39.7%.

As for `COc1cc(OC)cc(C(=O)Nc2ncnc3c2CCC3)c1`, the INHIBITION is listed as -80.8%.

Take `COc1ccccc1N1CCC(NCc2c(C)noc2C)C1` (stereo not given): the INHIBITION is recorded as 28.4%.

`CC(C)C[C@H](N)C(=O)N1CCSc2ccccc2C1`: the INHIBITION is 48%.

Regarding `N#Cc1ccc(F)c(CNC(=O)NC(CO)Cc2ccccc2)c1` (stereo not given), the INHIBITION is on record as -90.6%.

On to `N#CCCN(C(=O)CN1CCCC1c1ccsc1)c1ccccc1` (stereo not given), for which the INHIBITION is recorded as 1.81%.

As for `Cc1cnc(CCN(C)C(=O)c2cccc(C)c2O)s1`, the INHIBITION is on record as -152%.

For the compound `CN(C)Cc1cc(C2CCCN(S(=O)(=O)c3cccc(Cl)c3)C2)nn1C` (stereo not given), the INHIBITION came to 56.5%.

Consider `O=C1CC[C@H]2[C@H](CCN2c2ncccn2)N1c1ccccc1`, for which the INHIBITION is recorded as -72.8%.

As for `CCN(Cc1cc(Cl)ccc1OC)Cc1nccn1C`, the INHIBITION is reported as 67.2%.

Turning to `CN1CCC(Cc2cncc(-c3ccccc3C(=O)O)n2)C1` (stereo not given), the INHIBITION is -92%.

Consider `O=C(NCC(=O)N1CCCC1)c1nn(-c2ccccc2F)cc1O`, for which the INHIBITION is -120%.

Turning to `CC(=O)NCCN1CCC(c2cccs2)CC1`, the INHIBITION is given as 6.31%.

Consider `CC(OCC1CC1)C(=O)Nc1ncccc1I` (stereo not given), for which the INHIBITION is reported as -86.5%.

Regarding `Cn1nc(COc2cccnc2)c2c1CCN(c1ncccn1)C2`, the INHIBITION is given as -42.9%.

In the case of `CCC(=O)N1CC[C@H]2[C@H](C[C@@H](Cn3cccn3)N2c2nccs2)C1`, the INHIBITION was -13.4%.

In the case of `CC(NC(=O)NCCCN(C)S(C)(=O)=O)c1ccc(Cl)cc1` (stereo not given), the INHIBITION is given as -42.6%.

`COCC(=O)Nc1ccc(-c2noc([C@@H]3CCCN3)n2)cn1`: the INHIBITION is 52.6%.

Regarding `COC(=O)c1cc(OCC2CCC2)cc(C(=O)N[C@@H](C)CO)c1`, the INHIBITION is given as -90%.

For `CC(=O)N1CCC2(CCCN(C(=O)CCN3CCCCC3)C2)C1` (stereo not given), the INHIBITION is given as -141%.

As to `CCN1CCCC1CN(CCN(C)C)S(=O)(=O)c1cccc(C#N)c1` (stereo not given), the INHIBITION was 60.4%.

For `CCn1nc2c(cc1=O)CN(Cc1nc(-c3cccs3)no1)CC2`, the INHIBITION came to 20.5%.

On to `COc1ccccc1C(C)N(C)Cc1nc2c(cnn2C)c(=O)[nH]1` (stereo not given), for which the INHIBITION is on record as -62.4%.

`COc1ccc(-n2ccc(C(=O)NCCN3CCC(C)CC3)n2)cc1`: the INHIBITION was -1.58%.

For the compound `O=c1[nH]c(N2CCN(C3CC3)CC2)nc2c1cnn2-c1ccccc1`, the INHIBITION was 50.1%.

Take `Cc1ccc(CCC(=O)N2CCOCC2)cc1Cl`: the INHIBITION was -148%.

Regarding `Cn1cc(CN(Cc2ccccn2)Cc2ccccc2Cl)cn1`, the INHIBITION is -31.1%.

For `O=C(CO[C@@H]1CC[C@H]2[C@H]1OCCN2Cc1ccccn1)N1CCCC1`, the INHIBITION was -59.6%.

Regarding `CCOc1c(Cl)cccc1NCc1cc(C)on1`, the INHIBITION is given as -51.8%.

For the compound `OC1CCN(c2ccnc(NCCN3CCc4ccccc4C3)n2)C1` (stereo not given), the INHIBITION was -46.6%.

With `COCCN1CCC2(CC1)COc1ccccc1S(=O)(=O)N(C)C2`, the INHIBITION amounted to -7.6%.

For the compound `CC(C)N1CCC2(CC1)CC(CC(N)=O)c1ccc(F)cc12` (stereo not given), the INHIBITION was -12.3%.

On to `CS(=O)(=O)NCCN(CCCO)C1CCc2ccccc21` (stereo not given), for which the INHIBITION was -55.5%.

With `Cc1nc(-c2ccc(Cl)cc2)n(CC(=O)NC(C)C)c(=O)c1CCO`, the INHIBITION is -186%.

`O=C(O)Cn1ccc(=O)c2ccccc21`: the INHIBITION is reported as -123%.

Take `CC(=O)c1cc(CN2C[C@@H]3CC[C@H]2CN(S(=O)(=O)N(C)C)C3)cs1`: the INHIBITION is reported as -60.2%.

For `Cc1cc2c(cc1Cl)C=CC1(CCN(C(=O)N3CCOCC3)CC1)O2`, the INHIBITION is given as -24%.

With `CN(C)C1Cc2ccccc2N(S(=O)(=O)c2ccccc2C#N)C1` (stereo not given), the INHIBITION turned out to be 56.6%.

For the compound `c1cncc(COCC2CC[C@H]3[C@H](CCN3CC3CCOCC3)O2)c1` (stereo not given in full), the INHIBITION was -5.45%.

Consider `CCOCCN1CCN(C=C2NN=C(c3occc3C)O2)CC1`, for which the INHIBITION was -7.75%.

For `O=C(NCCCNc1ccc(C(F)(F)F)cn1)c1ccc(F)cc1Br`, the INHIBITION was -29.4%.

As to `COCC(=O)N1C[C@H]2CCC[C@@]2(COC)C1`, the INHIBITION was determined as -47.2%.

In the case of `COc1cccc(-c2cc(CN)ccc2F)c1F`, the INHIBITION is recorded as -77.3%.

Consider `Cn1ncc2c(N[C@H]3CCCC[C@@H]3O)nc(C(C)(C)C)nc21`, for which the INHIBITION is -65.3%.

Consider `NCC1Cc2cc(-c3cncc(C(=O)N4CCCCC4)n3)cc(F)c2O1` (stereo not given), for which the INHIBITION came out at 51.3%.

For `CCN1CCO[C@@H]2CN(C(=O)c3ccc4[nH]ccc4c3)CC[C@@H]2C1`, the INHIBITION is given as -49.2%.

For the compound `O=C(C[C@@H]1COC[C@H]2CN(C3CCCC3)C[C@@H]12)N1CCCCO1`, the INHIBITION was -31.2%.

On to `COCc1nc2ncc3c(=O)n(-c4ccccc4OC)ccc3n2n1`, for which the INHIBITION is reported as -152%.

As to `Cc1ccccc1-c1noc(CN2CCn3c(nnc3C3CC3)C2)n1`, the INHIBITION was 51.7%.

Regarding `CC(C)(NCc1cccc(C#N)c1)c1ccc2c(c1)OCO2`, the INHIBITION stood at 51.5%.

Regarding `COc1cn(-c2ccccc2)nc1C(=O)NCCN1CCCC(C)C1` (stereo not given), the INHIBITION is -57.1%.

On to `CCOC(=O)N1CCN(c2nc(NC3CC3)c3ccccc3n2)CC1`, for which the INHIBITION is given as 4.86%.

For `N#CCCN(CCC#N)Cc1ccc(Br)c2cccnc12`, the INHIBITION was -103.4%.

Take `CCS(=O)(=O)N1CCc2ccc(NC(=O)Nc3cccc(F)c3)cc21`: the INHIBITION was -51.9%.
